Where “and” joins values, the source holds several entries; their conditions need not be identical. Equal values may be shown once. Calls of active or inactive are those of the source.
Experiments:
[1] = biological target: Albumin (Bos taurus) (UniProt P02769); assay: bovine serum albumin binders on microarray, profiling panel, artefact control for SMM control protein annotation, biochemical, small-molecule microarray, Alexa647 label, 635/667 nm fluorescence (AID 1118); conditions: BSA-A647 binding, fluorescence 635 nm, higher = more signal;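 note: score merges 667 nm emission intensity and signal-to-noise per printed compound spot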
Albumin (Bos taurus), sequence (P02769 whole entry, looked up): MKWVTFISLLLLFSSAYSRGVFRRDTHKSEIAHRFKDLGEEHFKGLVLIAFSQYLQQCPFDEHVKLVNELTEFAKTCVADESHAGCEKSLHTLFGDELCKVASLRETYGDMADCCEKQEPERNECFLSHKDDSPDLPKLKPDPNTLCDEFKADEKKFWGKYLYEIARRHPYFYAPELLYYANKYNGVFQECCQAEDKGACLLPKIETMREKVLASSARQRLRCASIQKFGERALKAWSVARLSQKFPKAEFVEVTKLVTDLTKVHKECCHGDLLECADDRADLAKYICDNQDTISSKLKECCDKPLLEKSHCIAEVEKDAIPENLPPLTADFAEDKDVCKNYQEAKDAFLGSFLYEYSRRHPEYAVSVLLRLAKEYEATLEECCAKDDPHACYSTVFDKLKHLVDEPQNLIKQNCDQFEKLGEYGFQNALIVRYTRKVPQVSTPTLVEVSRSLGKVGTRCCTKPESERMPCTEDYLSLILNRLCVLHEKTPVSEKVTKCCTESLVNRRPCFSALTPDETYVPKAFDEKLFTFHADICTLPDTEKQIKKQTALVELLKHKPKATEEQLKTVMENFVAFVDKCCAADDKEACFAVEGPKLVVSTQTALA

[2] = small-molecule microarray binders of probe aXIP, primary screen, biochemical, NeuroSMM set, 635/667 nm fluorescence (AID 1119); conditions: higher = more signal, called active from +8 up or from −8 down;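 note: probe is the protein aXip251-270 applied at 1 µg/mL to compound-printed slides; binding of probe to printed compounds measured as 667 nm fluorescence plus signal to noise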
[3] = small-molecule binders of probe aNOTCH3, primary screen, biochemical, small-molecule microarray, 635/667 nm fluorescence (AID 1120); conditions: higher = more signal;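 note: probe is a biotin-tagged antibody raised against NOTCH3 rather than NOTCH3 protein; score merges spot fluorescence near 667 nm with spot signal to noise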
[4] = small-molecule binders of probe aNOTCH2, primary screen, biochemical, small-molecule microarray, 635/667 nm fluorescence (AID 1121); conditions: higher = more signal;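 note: score merges feature fluorescence read at 667 nm with its signal to noise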
[5] = biological target: Carbonic anhydrase 2 (Homo sapiens) (UniProt P00918); assay: CAII small-molecule binders, profiling panel, biochemical, small-molecule microarray, Alexa647-labelled CAII (AID 1122); conditions: CAII-A647 binding fluorescence, higher = more signal
[6] = COS7 lysate on small-molecule microarray, probe aHis, 635 nm (AID 1123); conditions: COS7 cell lysate, fluorescence, higher = more signal;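 note: z-score combines 667nm fluorescence intensity with signal-to-noise per printed compound spot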
[7] = compound binding in COS7 lysate, probe aLAP1, primary screen, cell lysate, small-molecule microarray (AID 1124); conditions: probe aLAP1, fluorescence, higher = more signal;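 note: lysate comes from COS7 cells expressing LAP1 and is applied at 0.3 µg/mL; score merges spot fluorescence near 667 nm with signal-to-noise over triplicate slides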
[8] = system: Sam68 (KHDRBS1); assay: Sam68 small-molecule binders, primary screen, biochemical, small-molecule microarray, 635 nm fluorescence (AID 1125); conditions: small-molecule microarray binding, higher = more signal;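 note: score merges 667 nm channel intensity with signal to noise over triplicate slides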
[9] = system: Chordin-like protein 2 (CHRDL2); assay: CHRDL2 small-molecule binders, primary screen, biochemical, small-molecule microarray, 635 nm fluorescence (AID 1126); conditions: small-molecule microarray binding, fluorescence 635 nm; higher = more signal;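 note: printed compound slides probed with Chrdl2 protein at 4 µg/mL for 1 h at 4 C; score merges 667 nm emission intensity with signal to noise over three replicate slides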
[10] = biological target: Concanavalin-A (Canavalia ensiformis) (UniProt P02866); assay: ConA small-molecule binders, primary screen, artefact control for SMM control protein annotation, biochemical, small-molecule microarray, Alexa647 label, 635 nm (AID 1127); conditions: ConA-A647 binding fluorescence, higher = more signal;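 note: z combines 667 nm emission intensity with signal-to-noise across three replicate slides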
Concanavalin-A (Canavalia ensiformis), sequence (P02866 whole entry, looked up): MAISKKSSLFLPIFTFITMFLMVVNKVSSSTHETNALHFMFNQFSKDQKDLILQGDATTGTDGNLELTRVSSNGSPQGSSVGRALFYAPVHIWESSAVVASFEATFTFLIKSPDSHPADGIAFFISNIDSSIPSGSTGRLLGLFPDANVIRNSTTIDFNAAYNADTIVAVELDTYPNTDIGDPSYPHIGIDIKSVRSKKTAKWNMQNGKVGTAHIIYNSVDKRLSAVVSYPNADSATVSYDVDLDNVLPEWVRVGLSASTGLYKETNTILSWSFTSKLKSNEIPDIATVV

Row | SMILES | composite z-score [1] | composite Z-score [2] | composite z-score [3] | composite z-score [4] | composite z-score [5] | composite z-score [6] | composite z-score [7] | composite z-score [8] | composite z-score [9] | composite z-score [10]
1 | CO[C@H]1COC(=O)CC=C[C@@H](C)COC(=O)[C@@H](OCc2ccccc2)C=C[C@@H]1C | -0.853 | 0.528 (inactive) | -0.307 | -0.179 | -0.297 | -0.173 | 0.106 | -0.239 | 1.23 | -1.64
2 | CCN1C(=O)[C@H]2[C@H]3[C@H](O)[C@H](O)CC(=NOC)[C@@H]3CC[C@H]2C1=O | -0.311 | -0.791 (inactive) | 0.0297 | -0.0681 | -0.317 | -0.417 | -0.375 | -0.478 | 0.508 | -0.0569
3 | CC(C)[Si]1(C(C)C)OCc2cc(CCCc3cc4c(c(CCc5ccccc5)n3)[Si](C(C)C)(C(C)C)OC4)nc(CCc3ccccc3)c21 | -1.72 and -0.26 | -0.436 (inactive) and -0.38 (inactive) | -0.124 and -0.0578 | -0.125 and -0.108 | -0.139 and 0.0411 | 0.002 and 0.081 | 0.485 and 0.0666 | 0.23 and 0.716 | -0.126 and 0.424 | -1.42 and 0.124
4 | C[C@@H]1CC[C@H]2C(=O)NC[C@@H](O)CN2[C@H]1c1ccc(Br)cc1 | 0.446 and -0.624 | -0.312 (inactive) and 0.171 (inactive) | -0.0598 and -0.207 | -0.14 and -0.046 | 0.702 and -0.138 | 0.703 and 0.229 | -0.172 and -0.0957 | -0.46 and 0.119 | -0.119 and 0.127 | 0.407 and -0.416
5 | C=CCN(CCCCC)C(=O)C(c1cccs1)N(CCOCCO)C(=O)/C=C\C(=O)O (stereo not given) | -0.148 and -0.301 | -0.116 (inactive) and 0.239 (inactive) | -0.554 and -0.488 | -0.177 and -0.143 | 0.86 and 0.368 | -1.01 and -0.267 | -0.0541 and 0.235 | -0.856 and -0.0967 | -1.91 and -1.04 | -0.611 and -0.988
6 | C[N+](C)(C)CCCCCCNC(=O)[C@H]1C[C@H]2C(=O)N[C@@H](CCCC[N+](C)(C)C)C(=O)N2[C@H]1c1cccc(OCCO)c1 | -0.239 and -0.101 | 0.891 (inactive) and -0.166 (inactive) | -0.0647 and 0.203 | -0.148 and 0.046 | 0.655 and 0.419 | 0.897 and 0.214 | 0.479 and 0.285 | 0.861 and 0.669 | 1.22 and 1.04 | 0.606 and 0.352
7 | C=CCN(Cc1ccccc1)C(=O)C1N(c2ccc(CCO)cc2)C(=O)C2C(C(=O)O)C3C=CC21O3 (stereo not given) | -1.88 and -0.419 | -0.364 (inactive) and -0.371 (inactive) | -0.393 and -0.575 | -0.201 and 0.0434 | 0.942 and 0.937 | -0.361 and -0.701 | -0.418 and -0.931 | -1.15 and -1.08 | -1.61 and -3.84 | -1.82 and -1.97
8 | C=CCN(Cc1ccccc1)C(=O)C1N(C(C)(C)CO)C(=O)C2C(C(=O)O)C3C=CC21O3 (stereo not given) | -1.24 and -0.826 | -0.498 (inactive) and -0.61 (inactive) | -0.358 and -0.475 | -0.126 and -0.0956 | 0.47 and 0.296 | -0.0142 and -0.798 | -0.587 and -0.987 | -1.6 and -1.66 | -2.74 and -1.88 | -2.4 and -2.33
9 | O=c1n(-c2ccccc2)c(=O)n2n1CC[C@@H]1C(=NOC[C@@H](O)COCc3ccco3)[C@H]3O[C@H]3[C@@H](O)[C@@H]12 | -0.73 and 0.143 | -0.014 (inactive) and 0.545 (inactive) | -0.173 and -0.268 | -0.122 and -0.174 | -0.14 and 0.0148 | -0.251 and -0.862 | -0.0025 and -0.111 | 0.623 and -0.34 | 1.31 and 0.628 | -0.331 and 0.101
10 | CCOC(=O)NN=C1C[C@@H](O)[C@@H](O)[C@@H]2[C@@H]3C(=O)N(Cc4ccc5c(c4)OCO5)C(=O)[C@@H]3CC[C@@H]12 | 0.397 | 0.221 (inactive) | -0.141 | -0.0349 | -0.158 | 0.257 | -0.377 | 0.789 | 0.171 | 0.837
11 | C[C@@H]1CC[C@H]2C(=O)N3[C@@H](CC[C@@H](C)[C@@H]3c3ccc(-c4ccco4)cc3)C(=O)N2[C@H]1c1ccc(-c2ccco2)cc1 | 0.346 and -0.391 | 0.705 (inactive) and 1.24 (inactive) | 0.116 and 0.385 | 0.0079 and 0.0312 | 0.688 and 0.645 | 1.12 and 0.0336 | 0.412 and -0.258 | 1.3 and 1.1 | 1.05 and 1.57 | 1.11 and 1.16
12 | CCCC[C@@H]1CN2[C@@H](CC[C@@H](C)[C@@H]2c2ccc(Br)cc2)C(=O)O1 | 0.604 and 0.712 | 0.548 (inactive) and 0.14 (inactive) | 0.0293 and -0.0219 | -0.104 and -0.164 | 0.284 and 0.282 | 1.22 and 0.595 | -0.0028 and 0.498 | 1.1 and 0.929 | 0.306 and 0.0739 | 0.402 and 0.987
13 | CC(C)CON=C1C[C@@H](O)[C@@H](O)[C@@H]2[C@@H]3C(=O)N(c4cccc(Oc5ccccc5)c4)C(=O)[C@@H]3CC[C@H]12 | 0.529 | -0.116 (inactive) | -0.0077 | -0.118 | 0.315 | 0.328 | -0.216 | 0.594 | 0.22 | 0.882
14 | COC(=O)C1=C(C)N(Cc2ccccc2)[C@]23O[C@](C(=O)OC)(C(=O)N2[C@@H]1c1ccccc1)[C@H]1C(=O)N(c2ccccc2)C(=O)[C@H]13 | 0.692 and 0.614 | -0.119 (inactive) and -0.275 (inactive) | 0.121 and 0.024 | 0.0793 and -0.0321 | 0.306 and 0.428 | 1.05 and -0.39 | 0.294 and 0.526 | 0.682 and 0.308 | 0.223 and 0.523 | 0.838 and 0.0089
15 | CCOC(=O)[C@H](CC(C)C)NC(=O)CCC1CC(OC(=O)NCc2cccc3ccccc23)CC2(CCCC(COC(=O)NCc3ccccc3)O2)O1 (stereo not given in full) | -0.294 | -0.19 (inactive) | -0.155 | -0.152 | -0.3 | 0.043 | -0.384 | -0.903 | -0.139 | -0.68
16 | O=C1[C@H]2[C@H]3[C@H](O)[C@H](O)CC(=NOCc4ccccc4)[C@H]3CC[C@H]2C(=O)N1Cc1ccccc1 | 0.273 | -0.283 (inactive) | -0.136 | -0.0729 | 0.0146 | 0.233 | -0.123 | -0.873 | 0.374 | -0.229
17 | CC(C)OC(=O)C=C1C[C@@H](c2ccccc2)O[C@@H](c2ccccc2)O1 | 0.799 and 0.915 | 0.417 (inactive) and 0.224 (inactive) | 0.168 and 0.308 | -0.029 and 0.0219 | 0.749 and 0.727 | 2.74 and 1.87 | 0.809 and 0.779 | 1.33 and 1.3 | 0.0745 and 0.626 | 1.02 and 1.09
18 | C=CCN(C(=O)C(c1cccs1)N(CCOCCO)C(=O)/C=C\C(=O)O)c1ccc(OC)cc1 (stereo not given) | -0.625 and -1.25 | 0.347 (inactive) and -0.659 (inactive) | -0.212 and -0.312 | -0.14 and -0.126 | -0.655 and -0.65 | -0.718 and -1.36 | 0.164 and -0.531 | -1.75 and -1.35 | -0.166 and -3.29 | -0.337 and -2.28
19 | C=CCN(CCCCC)C(=O)C1N(C(C)(C)CO)C(=O)C2C(C(=O)O)C3C=CC21O3 (stereo not given) | -0.544 and -0.85 | 0.159 (inactive) and -0.421 (inactive) | -0.484 and -0.372 | -0.112 and -0.0984 | 0.196 and 0.327 | -1.14 and -0.703 | -0.385 and 0.137 | -1.11 and -1.2 | -1.84 and -2.83 | -1.83 and -1.31

— PubChem BioAssay
